Laboratory results published in PubChem BioAssay.
The source made the active and inactive calls.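 The calls were made as follows, unless noted: active = fluorescence slope after compound addition differing from the mean of all screened samples at 99.7% confidence, in either direction; inactive = the rest.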

Columns and labels:
[1] = inhibitors of TNFa-induced NFkB p65 translocation, primary screen, imaging, HUVEC, MLSMR starter and 10KST1 sets (AID 438;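 active = inhibition above 20% together with a positive visual image hit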;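 also: compound added about 3h40 before a 20 min TNFalpha stimulation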;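 as to inhibition: signal is the nuclear over cytoplasmic p65 intensity ratio per well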); details: HUVEC TNFa-induced p65 nuclear translocation; cell count: measured here: nuclei count (cytotoxicity indicator), at 2.08 µM; inhibition: at 2 µM, stronger effect = higher value, 0% TNFa-plus-vehicle, 100% no-TNFa wells
[2] = reduction of polyQ htt aggregates in cells – imaging, exon1htt(103Q)mCFP cells, high-content imaging, primary screen (AID 483;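 active = visual image review flags a hit and inhibition of aggregation exceeds 20%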;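 also: compound exposure lasted 3 days before fixation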;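 as to nuclei count: percent of the per-plate median nuclei count of sample wells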); details: exon1htt(103Q)mCFP cell line, aggregate imaging, at 2 µM; inhibition of aggregation: stronger effect = higher value; nuclei count: measured here: cell count, toxicity
[3] = endothelial E-selectin expression blockers – imaging, HUVEC, immunofluorescence, MLSMR starter and 10KST1 sets, primary screen (AID 487;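 active = visually confirmed hit in the image check and inhibition above 20%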;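 as to inhibition: signal is fraction of cell area covered by stained E-selectin grains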;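 as to nuclei count: 100% = median nuclei count of all wells on the same plate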); details: HUVEC TNFalpha-induced E-selectin immunofluorescence imaging, at 2 µM; inhibition: stronger effect = higher value; nuclei count: measured here: cell number, toxicity
[4] = biological target: Voltage-gated potassium channel subunit beta-2 (Rattus norvegicus) (UniProt P62483); assay: inhibitors of rat Kvbeta2 reductase activity – biochemical, NADPH fluorescence, primary screen (AID 622;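 active = fluorescence slope higher than the sample average by over 3 SD, cut at about -0.22 in these data, passing the limit was not always enough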;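 also: slope of raw intensity against log time taken from 70 to 1610 s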); details: recombinant KvBeta, 4-cyanobenzaldehyde reduction, at 10 µM, stronger effect = higher value
[5] = biological target: Voltage-gated potassium channel subunit beta-2 (Rattus norvegicus) (UniProt P62483); assay: enhancers of rat Kvbeta2 NADPH turnover – biochemical, NADPH fluorescence, primary screen (AID 623;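 active = NADPH fluorescence slope more negative than the mean of all samples by about 3 SD, 99.7% confidence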;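 also: fluorescence intensity change per second fitted from 20 to 320 s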); details: Recombinant KvBeta, NADPH fluorescence decrease slope, 10 min; at 10 µM; stronger effect = lower value
[6] = biological target: Alpha-2C adrenergic receptor (Homo sapiens) (UniProt P18825); assay: compounds altering alpha2C-coupled GIRK flux – cell-based, HEK293 alpha2C/GIRK1/2, thallium flux, primary screen (AID 624); details: thallium flux BTC fluorescence, at 10 µM, actives lie on both sides;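 also: slope of fluorescence ratio to pre-addition baseline per second over 15 to 24 s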
[7] = blockers of RIG-like receptor reporter activation – cell-based, Sendai virus stimulus, luciferase, 10K MLSCN set, TLR/RLR signaling modifier project, primary screen (AID 602276;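 active = inhibition at or above 50% at 10 µM; inactive = inhibition below 50%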;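 also: firefly luciferase from ISG56 promoter only with Renilla not read in this screen; 0% = Sendai virus plus DMSO and 100% = medium plus DMSO without virus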); details: HEK293 RL24 IRF3 luciferase reporter, at 10 µM, stronger effect = higher value
[8] = TLR3 IRF3 reporter activation blockers – cell-based, poly I:C stimulus, luciferase, 10K MLSCN set, primary screen (AID 602277;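 active = inhibition of the reporter signal at or above 50%; inactive = inhibition below 50%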); details: HEK293-TLR3 RL24 IRF3 luciferase reporter, at 10 µM, stronger effect = higher value

Chain of Alpha-2C adrenergic receptor (Homo sapiens) (P18825 whole entry, looked up): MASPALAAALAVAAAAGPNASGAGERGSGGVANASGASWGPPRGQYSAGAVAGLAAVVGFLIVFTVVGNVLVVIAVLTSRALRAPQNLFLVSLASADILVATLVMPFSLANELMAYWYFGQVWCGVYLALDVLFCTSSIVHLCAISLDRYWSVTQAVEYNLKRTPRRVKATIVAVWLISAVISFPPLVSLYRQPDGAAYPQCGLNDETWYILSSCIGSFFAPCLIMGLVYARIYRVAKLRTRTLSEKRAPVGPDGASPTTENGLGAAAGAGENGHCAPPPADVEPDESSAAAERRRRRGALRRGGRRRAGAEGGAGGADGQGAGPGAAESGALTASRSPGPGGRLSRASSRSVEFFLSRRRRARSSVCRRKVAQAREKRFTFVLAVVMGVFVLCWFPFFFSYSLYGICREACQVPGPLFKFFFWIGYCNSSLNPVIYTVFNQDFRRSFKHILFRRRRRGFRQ
Chain of Voltage-gated potassium channel subunit beta-2 (Rattus norvegicus) (P62483 whole entry, looked up): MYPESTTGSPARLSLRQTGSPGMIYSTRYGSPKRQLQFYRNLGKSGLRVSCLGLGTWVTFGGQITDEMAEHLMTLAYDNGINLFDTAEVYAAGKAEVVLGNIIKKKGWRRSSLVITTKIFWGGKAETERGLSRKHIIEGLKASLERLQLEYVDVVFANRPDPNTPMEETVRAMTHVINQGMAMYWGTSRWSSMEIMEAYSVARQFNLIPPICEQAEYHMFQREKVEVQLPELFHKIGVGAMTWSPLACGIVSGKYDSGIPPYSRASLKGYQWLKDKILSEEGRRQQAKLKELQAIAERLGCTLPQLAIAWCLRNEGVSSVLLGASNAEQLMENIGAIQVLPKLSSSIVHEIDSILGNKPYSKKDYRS

CC(C)(C)NC(=O)COC(=O)c1ccc(O)cc1
cell count [1]: 714 | inhibition [1]: -6.7% (inactive) | inhibition of aggregation [2]: -18.1% (inactive) | nuclei count [2]: 98.1% | inhibition [3]: 10% (inactive) | nuclei count [3]: 101% | fluorescence slope [4]: -0.625 (inactive) | NADPH fluorescence slope [5]: 7.6e-06 (inactive) | slope [6]: 0.00738 (inactive) | inhibition [7]: -6.22% (inactive) | inhibition [8]: -8.12% (inactive)

NC(=O)C1(N2CCCCC2)CCN(CC(=O)Nc2cc(Cl)ccc2Cl)CC1
cell count [1]: 357 | inhibition [1]: -3% (inactive) | inhibition of aggregation [2]: 14.8% (inactive) | nuclei count [2]: 86.2% | inhibition [3]: 26.7% (inactive) | nuclei count [3]: 74.8% | fluorescence slope [4]: -0.583 (inactive) | NADPH fluorescence slope [5]: -5.7e-05 (inactive) | slope [6]: 0.00416 (inactive) | inhibition [7]: -15.6% (inactive) | inhibition [8]: -7.63% (inactive)

COc1ccc(C)cc1NC(=O)CN1CCN(S(=O)(=O)c2ccc(Cl)cc2)CC1
cell count [1]: 409 | inhibition [1]: -1.5% (inactive) | inhibition of aggregation [2]: 4.2% (inactive) | nuclei count [2]: 104% | inhibition [3]: -76.7% (inactive) | nuclei count [3]: 98.9% | fluorescence slope [4]: -0.41 (inactive) | NADPH fluorescence slope [5]: -3e-05 (inactive) | slope [6]: 0.0018 (inactive) | inhibition [7]: 5.97% (inactive) | inhibition [8]: 15.6% (inactive)

COc1ccc(C2=CC(=O)OC3(CCCCC3)O2)cc1
cell count [1]: 390 | inhibition [1]: -5.3% (inactive) | inhibition of aggregation [2]: -4.6% (inactive) | nuclei count [2]: 99.3% | inhibition [3]: -152% (inactive) | nuclei count [3]: 115% | fluorescence slope [4]: -0.475 (inactive) | NADPH fluorescence slope [5]: -8.9e-05 (inactive) | slope [6]: 0.0046 (inactive) | inhibition [7]: 13% (inactive) | inhibition [8]: 22.7% (inactive)

COc1cccc(NC(=O)CSc2nnc(Cc3cccn3C)n2-c2ccc(F)cc2)c1
cell count [1]: 567 | inhibition [1]: -3.3% (inactive) | inhibition of aggregation [2]: 38.3% (inactive) | nuclei count [2]: 85.3% | inhibition [3]: 26.6% (inactive) | nuclei count [3]: 110% | fluorescence slope [4]: -0.594 (inactive) | NADPH fluorescence slope [5]: -2.4e-05 (inactive) | slope [6]: 0.00609 (inactive) | inhibition [7]: -1.59% (inactive) | inhibition [8]: 15.6% (inactive)

CN(C(=O)C1CCOC1)c1nnc(-c2cccnc2)s1 (stereo not given)
cell count [1]: 745 | inhibition [1]: -12.4% (inactive) | inhibition of aggregation [2]: 15.3% (inactive) | nuclei count [2]: 67.6% | inhibition [3]: -41.7% (inactive) | nuclei count [3]: 116% | fluorescence slope [4]: -0.502 (inactive) | NADPH fluorescence slope [5]: -1.1e-05 (inactive) | slope [6]: 0.0059 (inactive) | inhibition [7]: -22% (inactive) | inhibition [8]: -24.2% (inactive)

COC(=O)CCC(=O)Nc1ccc(OC)cc1
cell count [1]: 418 | inhibition [1]: 0% (inactive) | inhibition of aggregation [2]: -15.3% (inactive) | nuclei count [2]: 108% | inhibition [3]: 31.8% (inactive) | nuclei count [3]: 101% | fluorescence slope [4]: -0.51 (inactive) | NADPH fluorescence slope [5]: -5.9e-05 (inactive) | slope [6]: 0.00654 (inactive) | inhibition [7]: 8.73% (inactive) | inhibition [8]: 19.4% (inactive)

CCCCn1c(CN2CCN(c3ccc(F)cc3)CC2)nc2c1c(=O)n(C)c(=O)n2C
cell count [1]: 574 | inhibition [1]: 14.4% (inactive) | inhibition of aggregation [2]: 1.3% (inactive) | nuclei count [2]: 90.1% | inhibition [3]: -6.8% (inactive) | nuclei count [3]: 82.5% | fluorescence slope [4]: -0.53 (inactive) | NADPH fluorescence slope [5]: -3.3e-05 (inactive) | slope [6]: 0.00657 (inactive) | inhibition [7]: 1.37% (inactive) | inhibition [8]: 3.77% (inactive)

CCC(C)(C(=O)NC1CCCC1)N(Cc1cccs1)C(=O)Cc1cccs1 (stereo not given)
cell count [1]: 698 | inhibition [1]: -0.9% (inactive) | inhibition of aggregation [2]: 21% (inactive) | nuclei count [2]: 127% | inhibition [3]: -7.8% (inactive) | nuclei count [3]: 112% | fluorescence slope [4]: -0.473 (inactive) | NADPH fluorescence slope [5]: -0.000168 (inactive) | slope [6]: 0.00631 (inactive) | inhibition [7]: 14.4% (inactive) | inhibition [8]: 44.6% (inactive)

COc1ccccc1OCC(=O)Nc1ccc(S(=O)(=O)Nc2nc(C)cc(C)n2)cc1
cell count [1]: 376 | inhibition [1]: 0% (inactive) | inhibition of aggregation [2]: -13.8% (inactive) | nuclei count [2]: 102% | inhibition [3]: -84% (inactive) | nuclei count [3]: 121% | fluorescence slope [4]: -0.335 (inactive) | NADPH fluorescence slope [5]: -6.1e-05 (inactive) | slope [6]: 0.00524 (inactive) | inhibition [7]: 11.5% (inactive) | inhibition [8]: 17.1% (inactive)

Cc1cc(C)nc(N2CCC(C(=O)Nc3ccc4c(c3)CCC4)CC2)n1
cell count [1]: 338 | inhibition [1]: 6.3% (inactive) | inhibition of aggregation [2]: 17.6% (inactive) | nuclei count [2]: 92% | inhibition [3]: -103% (inactive) | nuclei count [3]: 120% | fluorescence slope [4]: -0.405 (inactive) | NADPH fluorescence slope [5]: -6.3e-05 (inactive) | slope [6]: 0.00372 (inactive) | inhibition [7]: 5.67% (inactive) | inhibition [8]: 24.8% (inactive)

Cc1cc(C)n(C(=O)C23CC4CC(CC(C4)C2)C3)n1
cell count [1]: 448 | inhibition [1]: 0.9% (inactive) | inhibition of aggregation [2]: 14.6% (inactive) | nuclei count [2]: 102% | inhibition [3]: -12% (inactive) | nuclei count [3]: 89.4% | fluorescence slope [4]: -0.514 (inactive) | NADPH fluorescence slope [5]: -2.3e-05 (inactive) | slope [6]: 0.00607 (inactive) | inhibition [7]: 6.1% (inactive) | inhibition [8]: 17.9% (inactive)

CCSc1nnc(-c2ccc(OC)cc2)o1
cell count [1]: 651 | inhibition [1]: 11.1% (inactive) | inhibition of aggregation [2]: 0% (inactive) | nuclei count [2]: 99.1% | inhibition [3]: 61.5% (inactive) | nuclei count [3]: 106% | fluorescence slope [4]: -0.242 (inactive) | NADPH fluorescence slope [5]: -1.2e-05 (inactive) | slope [6]: 0.00568 (inactive) | inhibition [7]: -34% (inactive) | inhibition [8]: -118% (inactive)

O=C(O)Cc1ccccc1C(=O)O
cell count [1]: 685 | inhibition [1]: -0.4% (inactive) | inhibition of aggregation [2]: 0% (inactive) | nuclei count [2]: 99.9% | inhibition [3]: -66.3% (inactive) | nuclei count [3]: 142% | fluorescence slope [4]: -0.491 (inactive) | NADPH fluorescence slope [5]: -5e-05 (inactive) | slope [6]: 0.00429 (inactive) | inhibition [7]: 13.7% (inactive) | inhibition [8]: 11.2% (inactive)

CCn1c(C(Cc2ccccc2)NC(=O)COC)nc2ccccc21 (stereo not given)
cell count [1]: 471 | inhibition [1]: 13.9% (inactive) | inhibition of aggregation [2]: 5.5% (inactive) | nuclei count [2]: 124% | inhibition [3]: 14.1% (inactive) | nuclei count [3]: 110% | fluorescence slope [4]: -0.536 (inactive) | NADPH fluorescence slope [5]: -6.3e-05 (inactive) | slope [6]: 0.00652 (inactive) | inhibition [7]: 11% (inactive) | inhibition [8]: 31.9% (inactive)
